Screening results: PubChem BioAssay, ICCB-Longwood Screening Facility, Harvard Medical School
fixLJ activator = activators of Burkholderia fixLJ two-component system, primary screen, B. multivorans, GFP reporter; 29,000 tested, 0.3% active; z-score (no concentration beside the values); B. multivorans fixK-promoter GFP reporter, 18 h; stronger effect = higher value;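 active = replicate mean overnight rise in green fluorescent reporter signal, 3 or more SD over negative controls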
Of the large screens only hits and unclear results are named; the others gave an inactive call. Only a selection was taken, and hits are over-represented in it overall.

O=C(C1CC1)N1CCc2cc(Br)cc(S(=O)(=O)N3CCN(c4cccc(Cl)c4)CC3)c21	none
COc1ccc(CN2COc3ccc4c(-c5ccccc5)cc(=O)oc4c3C2)cc1	fixLJ activator 3.7
CCCCN(C)CCNC(=O)c1cc(-c2ccc(Cl)s2)nc2ccccc12	none
CC1=NOC(C)(C(=O)N2CCN(CC(=O)N3CCCCC3)CC2)C1 (stereo unspecified)	none
Cc1ccc(-n2c(SCc3nc(-c4ccccc4C)no3)nnc2-c2ccncc2)cc1C	none
COc1ccccc1NC(=O)c1cc2c(C)nn(-c3ccccc3)c2s1	none
Cn1nc(CNC(=O)C2CCCCn3nnnc32)c2c(Cl)cccc21 (stereo unspecified)	fixLJ activator 3.3
N#Cc1ccccc1NC(=O)CSc1nc(-c2ccccc2)cc(C(F)(F)F)c1C#N	none
CC(=O)N1CCc2cc(Br)cc(S(=O)(=O)N3CCN(c4cccc(C(F)(F)F)c4)CC3)c21	fixLJ activator 3.3
COc1ccc(OCc2nnc(-c3ccccc3)o2)cc1	none
COc1ccc(NC(=O)CSc2oc(-c3cccs3)nc2S(=O)(=O)c2ccc(C)cc2)c(OC)c1	none
CCOC(=O)c1cccc(NC(=O)COc2ccc3c(C)cc(=O)oc3c2)c1	none
CCC(=O)N1CCc2cc(Br)cc(S(=O)(=O)N3CCN(c4ccccc4)CC3)c21	none
COc1ccc(Nc2cc(C(=O)NCCc3ccc(C)cc3)c3ccccc3n2)c(OC)c1	none
c1cnc(Sc2ccc(CN3CCCC3Cn3cccn3)o2)nc1 (stereo unspecified)	none
COC(=O)Cc1c(C)c2ccc3c(c2oc1=O)CN(Cc1ccc(C)cc1)CO3	none
Cc1cn2c(=O)cc(COc3ccc(NC(=O)c4cccc(F)c4)cc3)nc2s1	none
CCOc1ccc(-n2c(=O)c3c(C)c(C)sc3n(CC(=O)N(CC)Cc3ccccc3)c2=O)cc1	none
COc1ccc(-c2cc(C(F)(F)F)nc(SCCC(=O)Nc3cccc(OC)c3)n2)cc1	none
CCC(NC(C)C)C(O)c1ccc(O)c(O)c1 (stereo unspecified)	fixLJ activator 8.2
COCCNC(=O)CCn1c(=O)c2cc(OC)c(OC)cc2n(CC(=O)Nc2ccccc2C)c1=O	none
Cc1c(CN(C)C(=O)c2cc(-c3ccccc3)nc3ccc(Br)cc23)cnn1C	none
COc1ccccc1NC(=O)CSc1oc(-c2cccs2)nc1S(=O)(=O)c1ccc(Br)cc1	none
COc1ccc(OC)c(Nc2cc(C(=O)NCc3ccccc3)c3ccccc3n2)c1	fixLJ activator 4.2
O=C(COCc1nc2ccccc2[nH]1)NCc1ccc(-c2ncon2)cc1	none
Cc1cc(C)cc(NC(=O)CSc2oc(-c3ccco3)nc2S(=O)(=O)c2ccccc2)c1	none
COCCNC(=O)CCn1c(=O)c2cc(OC)c(OC)cc2n(CC(=O)Nc2ccccc2OC)c1=O	fixLJ activator 4.6
O=C(O)c1ccc(NC(=O)c2cn(-c3ccccc3)nc2-c2ccc(Br)cc2)cc1	none
COc1ccc(-c2nn(-c3ccccc3)cc2C(=O)Nc2ccccc2OC)cc1	fixLJ activator 4.6
Cc1ccc(-n2c(=O)c3c(C)c(C)sc3n(CC(=O)c3ccc(Cl)cc3)c2=O)cc1C	none
O=C(Nc1ccc2oc(-c3cccnc3)nc2c1)c1ccc(-c2cccc(OC(F)(F)F)c2)o1	none
Cc1nc2ccc(C(=O)N3CCCC4(CCc5cn[nH]c54)C3)cc2[nH]1 (stereo unspecified)	none
Cc1ccc(CN2COc3ccc4c(-c5ccccc5)cc(=O)oc4c3C2)cc1	none
CN1CC(=O)N2CCN(Cc3nn(C)c4cccc(Cl)c34)CC2C1=O (stereo unspecified)	none
CCOC(=O)c1sc2ncn(CC(=O)Nc3ccc(N(C)C)cc3)c(=O)c2c1C	none
COc1ccc(O)c(C2=Nc3ccccc3N=C(c3ccccc3)C2)c1	fixLJ activator 3.7
Cc1cccc(C2=Nc3ccccc3N=C(c3cc(Cl)ccc3O)C2)c1	none
COc1ccccc1NC(=O)CSc1oc(-c2ccco2)nc1S(=O)(=O)c1ccc(C)cc1	none
C[C@H](N)[C@H](O)c1cccc(O)c1	none
CC[C@H](NC(C)C)[C@H](O)c1ccc(O)c2[nH]c(=O)ccc12	none
CCc1ccc(NC(=O)Cn2c(=O)n(CCCCC(=O)NCc3ccccc3Cl)c(=O)c3ccccc32)cc1	none
CCOC(=O)c1c(C)n(-c2ccccc2)c2ccc(OC(=O)c3cccc(Cl)c3)cc12	none
O=C(NCc1cc(-c2ccc(F)cc2)no1)C1CCCCn2nnnc21 (stereo unspecified)	none
COc1ccc(OCC2CCCN(C(=O)c3ccc4nc(C)[nH]c4c3)C2)cc1 (stereo unspecified)	fixLJ activator 3.4
Cc1ccc(S(=O)(=O)c2nnn(CC(=O)Nc3ccccc3C)c2N)cc1	none
COc1ccccc1N=C1SC(C(=O)Nc2ccccc2OC)CC(=O)N1C (stereo unspecified)	none
O=C(CCc1nc2cccnc2n1-c1ccccc1)Nc1ccc(Cl)c(Cl)c1	none
Cc1ccc2c(=O)cc(C(=O)Nc3sc4c(c3C(=O)NCc3ccccc3)CCCC4)oc2c1C	none
Cc1cc(C)cc(Oc2nc3c(C)cccn3c(=O)c2/C=C(\C#N)c2nc3ccccc3[nH]2)c1	none
C=CCC(CC=C)(CNC(=O)C(=O)Nc1cc(C)ccc1OC)c1ccc(OC)c(OC)c1	none
COCCNC(=O)CCCn1c(=O)c2cc(OC)c(OC)cc2n(CC(=O)Nc2ccc(F)cc2)c1=O	none
Cc1cn2c(=O)cc(COc3ccc(NC(=O)c4ccccc4C)cc3)nc2s1	fixLJ activator 3.4
COc1ccc(OCC2CCCN(C(=O)C3CCN(C(C)=O)CC3)C2)cc1 (stereo unspecified)	none
CCC(C(=O)N1CCN(c2ccccc2)CC1)n1nc(C)n2c(cc3sccc32)c1=O (stereo unspecified)	none
CC1CCCCN1CCNC(=O)c1ccc(Cn2c(SCc3ccccc3)nc3cccnc32)cc1 (stereo unspecified)	none
C=CCC(CC=C)(CNC(=O)C(=O)Nc1cccc(C(F)(F)F)c1)c1ccccc1	fixLJ activator 3.7
COc1ccc(NC(=O)CSc2oc(-c3ccco3)nc2S(=O)(=O)c2ccccc2)c(OC)c1	fixLJ activator 6.8
COc1ccc(NC(=O)CSc2oc(-c3cccs3)nc2S(=O)(=O)c2ccccc2)c(OC)c1	fixLJ activator 3.7
COc1ccc(C2=NC(c3ccccc3)=Nc3ccc(C)cc3N2)cc1	none
O=C(O)c1ccccc1Nc1cccc(C(F)(F)F)c1	none
CCOc1ccc(-n2c(=O)c3c(C)c(C)sc3n(CC(=O)c3ccccc3)c2=O)cc1	fixLJ activator 3.2
CC(C)Oc1cccc(C(=O)Nc2ccc3oc(-c4cccc(Cl)c4)nc3c2)c1	none
COc1ccccc1C(=O)Nc1ccc(OCc2cc(=O)n3cc(C)sc3n2)cc1	none
COc1ccc(CNC(=O)c2cc(Nc3ccc(OC)cc3OC)nc3ccccc23)cc1	none
